Here are results for 24 compounds from PubChem BioAssay.

Usually inhibition stands for the drop in the measured response relative to a control, in per cent.

SMILES strings stand for the structures. Activity calls are given as the source filed them.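 Rule for the calls: active = inhibition at or above 50% relative to wild type and mutant plate controls; inactive = inhibition below 50%.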

This assay can be described thus: inhibitors of Chlamydomonas gravitaxis, primary screen, whole organism, Chlamydomonas reinhardtii, WT vs cilia-less mutant, absorbance, 96-well (AID 463189).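 Note: 0% = wild type cc124 cells in DMSO and 100% = ciliumless bld1 mutant cells.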 The conditions noted are these: OD600 absorbance, 2 days, at 10 µM, active compounds read high.
As for `CC(=O)c1c(O)c(C)c(O)c(Cc2c(O)c3c(c(C(=O)/C=C/c4ccccc4)c2O)OC(C)(C)C=C3)c1O`, the inhibition is -7.31% (inactive).

Consider `c1ccc2c(c1)[I+]c1ccccc1-2`, for which the inhibition was 152% (active).

Consider `Cc1o[nH]c(=O)c1CC(N)C(=O)O` (centres undefined), for which the inhibition was 5.41% (inactive).

Regarding `CN(N=O)c1ccc(O)c(O)c1`, the inhibition is 1.04% (inactive).

With `CNC(=O)OCC[N+](C)(C)C`, the inhibition is -0.129% (inactive).

With `COc1cc(C[C@@H](C)N)c(OC)cc1I`, the inhibition is -7.2% (inactive).

With `C[C@H](N)CN1CCc2ccc(Br)cc21`, the inhibition was -3.37% (inactive).

For the compound `CC(C)c1cccc(C(C)C)c1O`, the inhibition was -3.28% (inactive).

Turning to `COc1ccc2c3c1O[C@H]1C(=O)CC[C@@]4(O)C(C2)N(CC2CC2)CCC314` (some centres undefined), the inhibition was 3.52% (inactive).

As to `CCN(CC)C(=O)N[C@@H]1C[C@@H]2c3cccc4[nH]cc(c34)C[C@H]2N(C)C1`, the inhibition was 5.28% (inactive).

As for `CC(=O)NCCc1c[nH]c2ccccc12`, the inhibition was 7.09% (inactive).

As to `CC[C@@]1(O)C(=O)OCc2c1cc1n(c2=O)Cc2cc3ccccc3nc2-1`, the inhibition is 23.3% (inactive).

`C[C@H](Cc1ccc2c(c1)OC(C(=O)O)(C(=O)O)O2)NC[C@H](O)c1cccc(Cl)c1`: the inhibition is 1.22% (inactive).

Take `CO[C@H]1CC=C2CCN3CCC4=C(CC(=O)OC4)[C@]23C1`: the inhibition is 0.879% (inactive).

For the compound `C[C@@H]1O[C@@H](O[C@H]2C[C@@H](O)[C@]3(CO)[C@H]4[C@H](O)C[C@]5(C)[C@@H](C6=CC(=O)OC6)CC[C@]5(O)[C@@H]4CC[C@]3(O)C2)[C@H](O)[C@H](O)[C@H]1O`, the inhibition is 6.79% (inactive).

As for `CCCC[N+]1(C)C2CC(OC(=O)[C@H](CO)c3ccccc3)CC1C1OC12` (some centres undefined), the inhibition is -7.48% (inactive).

On to `CC(N)Cc1c[nH]c2ccc(O)cc12` (centres undefined), for which the inhibition was 7.26% (inactive).

With `CC(N)Cc1c[nH]c2ccc(OCc3cccs3)cc12` (centres undefined), the inhibition is 5.48% (inactive).

In the case of `NC(C(=O)O)c1cc(=O)[nH]o1` (centres undefined), the inhibition is 6.42% (inactive).

With `O=C1NCN(c2ccccc2)C12CCN(CC1COc3ccccc3O1)CC2` (centres undefined), the inhibition was 6.88% (inactive).

Consider `CCOC(=O)c1ncn2c1[C@@H]1CCCN1C(=O)c1cc(OC)ccc1-2`, for which the inhibition is 6.1% (inactive).

With `C[N+](C)(C)CCOC(=O)CBr`, the inhibition was 0.371% (inactive).

Take `NC(N)=Nc1ccc2[nH]c3c(c2c1)C[C@@]1(O)[C@H]2Cc4ccc(O)c5c4[C@@]1(CCN2CC1CC1)[C@H]3O5`: the inhibition is -0.588% (inactive).

On to `COc1ccc(CNC(=O)/C=C/c2ccc3[nH]cc(CCN(C)C)c3c2)cc1`, for which the inhibition was -7.85% (inactive).
